# Screening results from PubChem BioAssay.
# This excerpt belongs to a sample that is enriched for hits.
# Pf apPOL block: Pf-apPOL DNA polymerase inhibition. Recombinant Pf-apPOL, molecular beacon fluorescence, 1.5 h. inhibition, % at 10 µM. 210,000 compounds, 0.25% hits
# mHTT CaM bind: mHTT-calmodulin interaction abrogation | 190,000 compounds, 3.6% hits | inhibition, % at 15 µM | AlphaScreen His-mHTT/GST-CaM binding, luminescence | P42858;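 note: 0% = both proteins with DMSO and 100% = one protein alone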
# Starred values were filed as active, the others as inactive; · = no result shown. Cut-off read from the data, not from the text of the source: active = inhibition above about 50%; inactive = the rest.
SMILES,Pf apPOL block,mHTT CaM bind
COc1ccc(C(=O)c2ccc(N3CCN(C)CC3)c([N+](=O)[O-])c2)cc1,-10,17
COc1ccccc1NC(NC(=O)c1cccc([N+](=O)[O-])c1)C(Cl)(Cl)Cl (configuration not stated),1,47
CCS(=O)(=O)Nc1ccc(C2(C(=O)NCc3cccnc3)CCCCC2)cc1,10,-8
N#Cc1cc(Cc2ccc(N)c(C#N)c2)ccc1N,-38,2
COc1ccc(Cl)cc1NC(=O)c1c(NCc2ccncc2)sc2c1CCC(C)C2 (configuration not stated),-15,73*
COc1ccc(N=Cc2cc(Br)cc(Cl)c2O)cc1,-11,3
CC(NC(=O)c1cn2c(n1)CSCC2)c1ccc(F)cc1 (configuration not stated),-6,93*
C1=CC2c3cccc4c3N(CC2C1)CC1CC=CC41 (configuration not stated),·,40
Cc1cc(NS(=O)(=O)c2cccs2)n[nH]1,-5,·
COCCn1cc2c3c(cccc31)CN(C(=O)c1cccc(F)c1)CC2,-1,54*
O=C1NN(c2ccc(Cl)c(Cl)c2)C(=O)/C1=C/c1ccc(O)c(O)c1,-1,73*
COc1ccc(NC(=O)CCN2CCN(c3ccccc3)CC2)c(OC)c1,-8,6
COCCN1COc2ccc3c(c2C1)OC(=Cc1ccc(OC)c(OC)c1OC)C3=O,-7,4
c1ccc(-c2nsc(NC3Cc4ccccc4C3)n2)cc1,-15,·
N#Cc1cccc(-c2cn3c(n2)N(C(=O)COc2ccccc2)CCC3)c1,-1,55*
CC(C)n1c(CNS(=O)(=O)c2ccccc2)nc2cccnc21,-13,0
COc1ccc(N2C(=O)C3C4CC(C(Br)C4Br)C3C2=O)cc1 (configuration not stated),-5,-2
CN(CCCNC(=O)C1CCN(c2ccncc2)CC1)c1ccccc1,-8,17
O=C(O)c1ccc2c(c1)C1C=CCC1C(c1ccccc1Br)N2 (configuration not stated),-1,23
Cc1cc2ncn(C(=O)c3ccccc3Cl)c2cc1C,1,-12
COc1ccc(CC(=O)Nc2ccc(Nc3ccccc3)cc2)cc1OC,-7,62*
O=S(=O)(NCCSCc1ccc(Cl)cc1)c1ccc2c(c1)OCCO2,-1,-5
CC1CCN(Cc2cc(Cn3ccnc3)c3cccnc3c2O)CC1,5,100*
Cc1ccc2[nH]cc(CCN3CC(C(=O)Nc4ccc(Cl)cc4)CC3=O)c2c1 (configuration not stated),0,22
Cc1cccc2c(=O)n(C3CCN(C(=O)Nc4ccccc4)CC3)cnc12,3,-3
SMILES,Pf apPOL block,mHTT CaM bind
Cc1nc2c(ccc3nc(NC(=O)c4ccc(Cl)s4)sc32)s1,5,-3
CCN(CC)S(=O)(=O)c1ccc(-c2csc(C)n2)s1,-8,·
COc1ccc(CC(=O)Nc2nnc(C3CC(=O)N(c4ccccc4)C3)o2)cc1 (configuration not stated),-2,92*
O=C(NC1CCCC1)c1ccc2ncc3c(=O)n(-c4ccc(F)cc4)[nH]c3c2c1,0,3
COc1ccc(-c2[nH]nc3c2C(c2ccc(C(F)(F)F)cc2)C(C#N)=C(N)O3)cc1OC (configuration not stated),1,100*
COc1ccc(C2Nc3ccc(Br)cc3C3C=CCC32)cc1[N+](=O)[O-] (configuration not stated),-9,86*
O=C(c1ccccc1)c1ccc(OCCn2cnc3ccccc3c2=O)cc1,-12,-4
O=[N+]([O-])c1cc(CN2CCN(c3ccccc3)CC2)c(O)c2ncccc12,2,100*
COc1cccc(-c2nc(-c3ccc4ncn(C)c4c3)no2)c1,-6,-8
CCCC1c2cccn2CCN1C(=O)Nc1ccc(F)cc1 (configuration not stated),-5,9
O=C(CN1C(=O)c2ccccc2S1(=O)=O)N1CCN(C(=O)c2ccco2)CC1,0,-12
CNC(=O)N1CCCC(c2cccc(C(=O)N3CCN(c4cccc(C)c4C)CC3)c2)C1 (configuration not stated),-9,64*
O=C1CSC(c2ccc([N+](=O)[O-])cc2)N1c1cc(Cl)ccc1O (configuration not stated),6,6
CC1Oc2ccccc2C=C1C=CC(=O)c1cccc(O)c1 (configuration not stated),-8,61*
NNc1nc2ccccc2s1,-4,86*
